Measured values: publication PMC4336329 (PLoS ONE, 2015)
The whole screen tested about 310,000 compounds, of which about 14,000 (4.5%) showed an effect of 50% or more. Effects have a minus sign here. The sample holds strong results, similar compounds and a random draw of the others, so the mix is not that of the screen.
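Note: peak tail current of the secondary pulse compared with the same well before compound.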

What follows are compounds tested against human ether-à-go-go-related gene (hERG) potassium channel (human, UniProt Q12809) (assay: primary screen, population patch clamp on CHO cells stably expressing hERG; higher = less effect of the substance).
Chain of human ether-à-go-go-related gene (hERG) potassium channel (Q12809 whole entry, looked up): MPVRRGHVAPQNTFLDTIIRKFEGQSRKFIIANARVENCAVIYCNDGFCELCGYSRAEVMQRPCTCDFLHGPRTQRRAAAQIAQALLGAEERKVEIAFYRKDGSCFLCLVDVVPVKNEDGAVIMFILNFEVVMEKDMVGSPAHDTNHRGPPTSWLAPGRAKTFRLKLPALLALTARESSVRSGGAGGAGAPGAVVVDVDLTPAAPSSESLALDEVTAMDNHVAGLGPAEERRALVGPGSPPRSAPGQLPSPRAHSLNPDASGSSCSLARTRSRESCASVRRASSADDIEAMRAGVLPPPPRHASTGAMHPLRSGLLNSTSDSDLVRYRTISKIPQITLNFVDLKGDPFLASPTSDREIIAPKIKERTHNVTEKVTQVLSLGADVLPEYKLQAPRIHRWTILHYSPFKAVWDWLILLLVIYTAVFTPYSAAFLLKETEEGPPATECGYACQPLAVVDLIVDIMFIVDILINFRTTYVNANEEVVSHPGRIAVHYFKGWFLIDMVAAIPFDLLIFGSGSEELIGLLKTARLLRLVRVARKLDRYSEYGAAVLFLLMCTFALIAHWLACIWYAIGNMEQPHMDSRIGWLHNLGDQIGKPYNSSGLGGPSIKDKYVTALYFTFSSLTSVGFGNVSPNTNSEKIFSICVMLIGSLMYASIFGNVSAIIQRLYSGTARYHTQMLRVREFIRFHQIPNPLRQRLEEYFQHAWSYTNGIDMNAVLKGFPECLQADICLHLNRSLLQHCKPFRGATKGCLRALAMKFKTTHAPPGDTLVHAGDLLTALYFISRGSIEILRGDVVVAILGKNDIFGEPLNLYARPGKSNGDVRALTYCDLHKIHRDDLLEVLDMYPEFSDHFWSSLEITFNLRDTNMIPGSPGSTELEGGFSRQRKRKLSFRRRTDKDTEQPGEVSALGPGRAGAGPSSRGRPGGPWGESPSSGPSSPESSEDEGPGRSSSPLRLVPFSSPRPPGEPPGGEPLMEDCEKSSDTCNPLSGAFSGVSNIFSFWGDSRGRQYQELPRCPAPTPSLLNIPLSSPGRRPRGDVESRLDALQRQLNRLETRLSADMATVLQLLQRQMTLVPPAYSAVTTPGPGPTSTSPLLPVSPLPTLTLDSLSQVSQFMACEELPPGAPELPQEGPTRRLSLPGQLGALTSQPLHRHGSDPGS
In the case of Cc1c(Cl)cccc1NC(=S)NCc1ccccc1, the “hERG current change (%, negative = inhibition) at 10uM” value is reported as 16.5%. In the case of O=C(Cn1ncc2c3ccccc3n(Cc3ccc(F)cc3)c2c1=O)N1CCN(c2ncccn2)CC1, the “hERG current change (%, negative = inhibition) at 10uM” value is reported as -16.2%. In the case of Cc1ccccc1CCNCc1ccc(Br)cc1, the “hERG current change (%, negative = inhibition) at 10uM” value is reported as -53.6%. C[n+]1ccccc1/C=N/O.[Cl-] was tested, and the “hERG current change (%, negative = inhibition) at 10uM” value was 17.3%. For Cc1ccc(C2(O)CN(c3ccccc3C)C3=[N+]2CCS3)cc1.[Br-] (stereo not shown), the “hERG current change (%, negative = inhibition) at 10uM” value was -28.1%. In the case of CN(N=Nc1ccc([N+](=O)[O-])cc1)c1ccccc1, the “hERG current change (%, negative = inhibition) at 10uM” value is reported as 15%. O=C1C2C3C=CC(C3)C2C(=O)N1c1ccc(-c2nc3ccccc3o2)cc1 (stereo not shown) was tested, and the “hERG current change (%, negative = inhibition) at 10uM” value was 15.6%. For Cc1ccc(S(=O)(=O)Nc2ccc3cn[nH]c3c2)c(C)c1, the “hERG current change (%, negative = inhibition) at 10uM” value was -18.1%. For Cc1cccc(-c2nc(=S)c3c(n2Cc2ccco2)CCCC3)c1, the “hERG current change (%, negative = inhibition) at 10uM” value was 7.14%. For C/C(=N\NC(=O)c1cccc(F)c1)c1cccc(NC(=O)c2ccc(F)cc2)c1, the “hERG current change (%, negative = inhibition) at 10uM” value was 13%. For CCOC(=O)CSc1nc2cc(C(=O)NCC3CCCO3)ccc2c(=O)n1Cc1ccco1 (stereo not shown), the “hERG current change (%, negative = inhibition) at 10uM” value was -39.3%. In the case of CCN(Cc1ccccc1)C(=O)CN1C(=O)COc2ccc(S(=O)(=O)NC3CCCC3)cc21, the “hERG current change (%, negative = inhibition) at 10uM” value is reported as -54.2%. CCN1CCN(c2nc(Nc3cccc(F)c3)nc(N)c2[N+](=O)[O-])CC1 was tested, and the “hERG current change (%, negative = inhibition) at 10uM” value was -62.6%. With COc1cccc(NC(=O)NC2CCN(CC(=O)Nc3ccccc3[N+](=O)[O-])CC2)c1 the “hERG current change (%, negative = inhibition) at 10uM” value was -39.4%. In the case of O=C(Nc1ncccc1O)c1ccc(Cl)c(S(=O)(=O)N2CCCCC2)c1, the “hERG current change (%, negative = inhibition) at 10uM” value is reported as -16.1%. NC(=O)c1cccnc1Nc1ccccc1F was tested, and the “hERG current change (%, negative = inhibition) at 10uM” value was 0.0995%. Cc1ccc(C)c2[nH]c(=O)c(CCNC(=O)C(C)(C)C)cc12 was tested, and the “hERG current change (%, negative = inhibition) at 10uM” value was 8.5%. In the case of COCCn1c(SCC(=O)Nc2cc(C)on2)nnc1-c1ccco1, the “hERG current change (%, negative = inhibition) at 10uM” value is reported as -4.67%. For COc1cccc(C2CC(c3ccc(Br)cc3)=NN2C(=O)c2ccncc2)c1OC (stereo not shown), the “hERG current change (%, negative = inhibition) at 10uM” value was -29.7%. For CC1CCN(CCc2nc3cc(NC(=O)COc4ccccc4)ccc3n2C)CC1, the “hERG current change (%, negative = inhibition) at 10uM” value was -68.4%. COC(=O)c1cc(Br)c(=O)n(-c2ccc(F)cc2)c1 was tested, and the “hERG current change (%, negative = inhibition) at 10uM” value was -63.9%. With COc1cccc(NC(=S)N(Cc2ccc(Cl)cc2)Cc2ccc(C(=O)O)cc2)c1 the “hERG current change (%, negative = inhibition) at 10uM” value was 25.6%. Cc1ccc(OCCCN2CCCC2)c(C)c1.O=C(O)C(=O)O was tested, and the “hERG current change (%, negative = inhibition) at 10uM” value was -27.2%. With CCOC(=O)c1c(NC(=O)c2cccs2)sc(C)c1CC the “hERG current change (%, negative = inhibition) at 10uM” value was 2.45%. With CCOc1ccc(N(CC(=O)NCCCOC)S(C)(=O)=O)cc1 the “hERG current change (%, negative = inhibition) at 10uM” value was 4.53%. COc1c(C)cc(C(=O)C2CCCN(S(=O)(=O)N(C)C)C2)cc1C (stereo not shown) was tested, and the “hERG current change (%, negative = inhibition) at 10uM” value was -66.5%. In the case of CCOCCCn1c(SCC(=O)NC2CCCC2)nc2ccccc2c1=O, the “hERG current change (%, negative = inhibition) at 10uM” value is reported as -1.74%. For CCC(C)CCN1CCN=C1Nc1ccccc1 (stereo not shown), the “hERG current change (%, negative = inhibition) at 10uM” value was -1.89%. With CCOC(=O)Cc1csc(NC(=S)NC(=O)c2ccc(F)cc2)n1 the “hERG current change (%, negative = inhibition) at 10uM” value was 11.9%. O=C(C[n+]1cc(Br)cc2ccccc21)c1ccc(Cl)cc1.[Br-] was tested, and the “hERG current change (%, negative = inhibition) at 10uM” value was -49.8%. CC1(C(=O)Nc2nnc(SCc3ccccc3)s2)Cc2ccccc2C(=O)O1 (stereo not shown) was tested, and the “hERG current change (%, negative = inhibition) at 10uM” value was -24.6%. In the case of CNC(=O)COC(=O)c1ccccc1NC(=O)c1ccco1, the “hERG current change (%, negative = inhibition) at 10uM” value is reported as -52.1%. In the case of Cc1cc(C)c(NC(=O)C2CCCN2CCOC(=O)c2ccccc2)c(C)c1.Cl (stereo not shown), the “hERG current change (%, negative = inhibition) at 10uM” value is reported as -26%. CCOC(=O)c1c(NC(=O)CCS(=O)(=O)c2ccccc2)sc2c1CCN(C)C2.Cl was tested, and the “hERG current change (%, negative = inhibition) at 10uM” value was -52.5%. In the case of CN(C(=O)c1ccc(OC2CCN(Cc3ccccn3)CC2)cc1)C1CCCCC1, the “hERG current change (%, negative = inhibition) at 10uM” value is reported as -9.82%. Cc1ccc(S(=O)(=O)N(C)C)cc1NC(=S)NNC(=O)C1CC1 was tested, and the “hERG current change (%, negative = inhibition) at 10uM” value was -54.6%. With NC(=O)NC(CC(=O)NCCc1ccc(S(N)(=O)=O)cc1)c1ccccc1Cl (stereo not shown) the “hERG current change (%, negative = inhibition) at 10uM” value was 6.81%. COc1ccc(C2=NS(=O)(=O)N(C)C(C(=O)Nc3ccc(C)cc3)=C2)cc1 was tested, and the “hERG current change (%, negative = inhibition) at 10uM” value was -2.89%. With CCOC(=O)c1sc2nc(CC(=O)OC)nc(NCCN(CC)CC)c2c1C the “hERG current change (%, negative = inhibition) at 10uM” value was -62.7%. With CC(C)CCN1CCN(Cc2nc3c(s2)CCCC3)CC1CCO (stereo not shown) the “hERG current change (%, negative = inhibition) at 10uM” value was -28.2%. For CCOC(=O)c1cc(-c2ccc([N+](=O)[O-])cc2)nc2c1c(=O)[nH]c(=O)n2Cc1ccccc1, the “hERG current change (%, negative = inhibition) at 10uM” value was 11.9%. For O=C(Nc1ccccc1)c1ccccc1N=Cc1ccccc1O, the “hERG current change (%, negative = inhibition) at 10uM” value was 2.2%. Cc1cccc(Nc2nc(N)c([N+](=O)[O-])c(N3CCC(C)CC3)n2)c1 was tested, and the “hERG current change (%, negative = inhibition) at 10uM” value was -15.7%. In the case of COc1ccc(-c2nnn(Cc3nc(N)nc(N4CCCCC4)n3)n2)cc1, the “hERG current change (%, negative = inhibition) at 10uM” value is reported as -9.06%. With O=C(NC1CCCCC1)C(c1cccs1)N(Cc1cccs1)C(=O)c1cccs1 (stereo not shown) the “hERG current change (%, negative = inhibition) at 10uM” value was -12.2%. In the case of CCOC(=O)C1CCN(S(=O)(=O)c2c(C)noc2C)CC1, the “hERG current change (%, negative = inhibition) at 10uM” value is reported as -37.9%. CCOc1ccc(Nc2oc(-c3ccc(Cl)cc3)nc2C#N)cc1 was tested, and the “hERG current change (%, negative = inhibition) at 10uM” value was 9.08%. For Cn1cc(/C=N\NC(=O)C2COc3ccccc3O2)c2ccccc21 (stereo not shown), the “hERG current change (%, negative = inhibition) at 10uM” value was 9.62%. For CCn1ccnc1CN1CCC(CO)(CCOc2ccccc2)CC1, the “hERG current change (%, negative = inhibition) at 10uM” value was -8.02%. For O=C1[C@@H]2[C@H](C(=O)N1Cc1cccnc1)[C@H]1C=C[C@@H]2C1, the “hERG current change (%, negative = inhibition) at 10uM” value was -3.89%. In the case of CCC(C)NCCCCOc1ccc(Br)cc1.O=C(O)C(=O)O (stereo not shown), the “hERG current change (%, negative = inhibition) at 10uM” value is reported as -32.6%. For COc1ccccc1N(CC(=O)NC1CCCC1)S(=O)(=O)c1ccc(C)cc1, the “hERG current change (%, negative = inhibition) at 10uM” value was -5.82%. For CC(=O)C(Sc1nc(N(C)C)nc(N(C)C)n1)C(=O)Nc1ccccc1 (stereo not shown), the “hERG current change (%, negative = inhibition) at 10uM” value was -3.04%. With COc1ccc(-c2csc(NC(C)c3nc4cc(C(=O)NCCCO)ccc4n3Cc3ccc(C)cc3)n2)cc1 (stereo not shown) the “hERG current change (%, negative = inhibition) at 10uM” value was 9.34%. In the case of Cc1nn2c(N)c(C#N)cnc2c1-c1ccc(Cl)cc1, the “hERG current change (%, negative = inhibition) at 10uM” value is reported as -0.156%. For CCN1CCN(CCCN(Cc2ccco2)C(=S)Nc2cccc(Cl)c2C)CC1, the “hERG current change (%, negative = inhibition) at 10uM” value was -61.2%. In the case of CCN(CC)S(=O)(=O)c1ccc2c(c1)c(=O)c(C(=O)NCCN(C)CCc1ccccc1)cn2C, the “hERG current change (%, negative = inhibition) at 10uM” value is reported as -67.1%. For Cc1ccc2nc(N(CCN(C)C)C(=O)/C=C/c3cccs3)sc2c1.Cl, the “hERG current change (%, negative = inhibition) at 10uM” value was -40.3%. For Cc1ccc2nc3c(cc(C(N)=S)c(=N)n3CCCOC(C)C)c(=O)n2c1, the “hERG current change (%, negative = inhibition) at 10uM” value was -74.4%. With CC(C)Oc1ccc(C(=O)O)cc1 the “hERG current change (%, negative = inhibition) at 10uM” value was 16.5%. With COc1ccc(C2Nc3ccccc3C(=O)N2NC(C)=O)c(OC)c1 (stereo not shown) the “hERG current change (%, negative = inhibition) at 10uM” value was 14.3%.
